From PubChem BioAssay come the findings set out here.

Inconclusive results are not listed. Calls of active or inactive are those of the source.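 The calls were made as follows, unless noted: active = differentiation response of at least 50%, scaled between solvent and reference control, from cells with both markers; inactive = the rest.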

As usually defined, the inhibition is the relative decrease from the control value, in per cent.

Test [1] in a line: yeast TOR pathway RPL19A-GFP modulators, primary screen, cell-based, S. cerevisiae, multiplex flow cytometry (AID 1862; in the data active = percent of DMSO control GFP below about 86%;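 also: lower values mimic rapamycin by blocking the RPL19A rise seen in DMSO cells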). The note with it: S. cerevisiae RPL19A-GFP strain, flow cytometry fluorescence, 3 h; at 10 µM; stronger effect = lower value. On the technique in general: Flow cytometry measures light scatter and fluorescence of single cells or particles in a stream.
The nature of test [2]: modulators of MEP2-GFP levels in yeast, primary screen, S. cerevisiae, multiplex flow cytometry (AID 1867;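 active = GFP response, as percent of the DMSO control, above the screen-wide mean plus 3 SD, about 139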;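 also: median GFP channel fluorescence of barcode-gated MEP2-GFP cells measured by flow cytometry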). The note with it: S. cerevisiae MEP2-GFP strain, 3 h, at 10 µM, stronger effect = higher value, 100% means same as DMSO wells.
Test [3] is described as follows: modulators of CIT2-GFP expression in yeast, primary screen, S. cerevisiae, GFP fusion, multiplex flow cytometry (AID 1870;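 active = percent response above a set limit, the screen-wide mean plus 3 SD, cut at about 130% in these data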;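 also: barcoded CIT2-GFP strain pooled with four other GFP strains with rapamycin as positive control; median GFP fluorescence per well over plate mean of DMSO wells so 100% = DMSO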). Particulars: 3 h, at 10 µM, stronger effect = higher value.
Test [4] can be described thus: modulators of LAP4-GFP expression in yeast, primary screen, S. cerevisiae, multiplex flow cytometry (AID 1873;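 active = GFP signal, as percent of the solvent control, above the screen mean plus 3 SD, about 149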). Particulars: 3 h, at 10 µM, stronger effect = higher value.
Test [5] is described as follows: inhibitors of CD8+ T cell-vesicle binding, pilot screen, LFA-1/ICAM-1 modulator project, MLPCN validation set, flow cytometry (AID 2523;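 active = response below a set limit, under 55% cells CD8-positive and vesicle-bound, and CD8 cells' 90th-percentile brightness under 279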;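 as to vesicle binding response: mean PE anti-B7-1 fluorescence of CD8+ cells relative to row control; 100% = QL9-loaded vesicles with DMSO vehicle in the same plate row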). Particulars: 2C mouse CD8+ T cells, at 7 µM, stronger effect = lower value; double positive events: measured here: CD8+/vesicle+ event percentage.
The target of test [6] is Integrin beta-1 (Homo sapiens) + Integrin alpha-4 (Homo sapiens) (UniProt P13612+P05556). Put plainly: inhibition of HUTS-21 binding to VLA-4, pilot screen, VLA-4 allosteric modulator project, U937 cells, HUTS-21 mAb, flow cytometry, validation set (AID 2674;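 active = inhibition above 50%, about 3 SD of the validation set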;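 also: antibody binding induced by the VLA-4 ligand LDV present at three times its Kd; 0% = LDV ligand with antibody and no compound and 100% = antibody without LDV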). The note with it: HUTS-21 LIBS mAb binding, at 6.7 µM, stronger effect = higher value, binding induced by LDV ligand.
Integrin beta-1 (Homo sapiens) + Integrin alpha-4 (Homo sapiens), sequence (P05556 whole entry, looked up): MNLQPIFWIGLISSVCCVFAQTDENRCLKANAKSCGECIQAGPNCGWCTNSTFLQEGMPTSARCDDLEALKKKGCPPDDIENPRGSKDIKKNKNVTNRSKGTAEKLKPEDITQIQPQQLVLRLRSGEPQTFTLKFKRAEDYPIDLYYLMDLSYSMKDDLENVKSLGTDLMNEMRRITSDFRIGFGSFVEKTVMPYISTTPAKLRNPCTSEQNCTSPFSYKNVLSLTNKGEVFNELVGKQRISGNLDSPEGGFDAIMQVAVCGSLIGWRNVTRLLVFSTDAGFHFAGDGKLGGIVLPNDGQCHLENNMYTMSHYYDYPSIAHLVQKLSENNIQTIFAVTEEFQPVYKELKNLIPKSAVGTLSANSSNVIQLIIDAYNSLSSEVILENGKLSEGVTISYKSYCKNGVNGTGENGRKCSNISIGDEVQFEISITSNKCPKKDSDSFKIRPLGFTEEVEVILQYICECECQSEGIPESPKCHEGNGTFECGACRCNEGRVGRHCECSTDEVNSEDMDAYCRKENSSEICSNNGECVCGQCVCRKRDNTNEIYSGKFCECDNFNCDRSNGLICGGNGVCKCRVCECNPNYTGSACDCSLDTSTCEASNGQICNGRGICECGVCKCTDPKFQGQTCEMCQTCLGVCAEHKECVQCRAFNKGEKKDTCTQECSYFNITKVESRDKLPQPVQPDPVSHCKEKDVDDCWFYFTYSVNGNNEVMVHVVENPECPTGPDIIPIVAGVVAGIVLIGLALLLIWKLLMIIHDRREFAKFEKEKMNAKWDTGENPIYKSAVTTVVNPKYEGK
Integrin beta-1 (Homo sapiens) + Integrin alpha-4 (Homo sapiens), sequence (P13612 whole entry, looked up): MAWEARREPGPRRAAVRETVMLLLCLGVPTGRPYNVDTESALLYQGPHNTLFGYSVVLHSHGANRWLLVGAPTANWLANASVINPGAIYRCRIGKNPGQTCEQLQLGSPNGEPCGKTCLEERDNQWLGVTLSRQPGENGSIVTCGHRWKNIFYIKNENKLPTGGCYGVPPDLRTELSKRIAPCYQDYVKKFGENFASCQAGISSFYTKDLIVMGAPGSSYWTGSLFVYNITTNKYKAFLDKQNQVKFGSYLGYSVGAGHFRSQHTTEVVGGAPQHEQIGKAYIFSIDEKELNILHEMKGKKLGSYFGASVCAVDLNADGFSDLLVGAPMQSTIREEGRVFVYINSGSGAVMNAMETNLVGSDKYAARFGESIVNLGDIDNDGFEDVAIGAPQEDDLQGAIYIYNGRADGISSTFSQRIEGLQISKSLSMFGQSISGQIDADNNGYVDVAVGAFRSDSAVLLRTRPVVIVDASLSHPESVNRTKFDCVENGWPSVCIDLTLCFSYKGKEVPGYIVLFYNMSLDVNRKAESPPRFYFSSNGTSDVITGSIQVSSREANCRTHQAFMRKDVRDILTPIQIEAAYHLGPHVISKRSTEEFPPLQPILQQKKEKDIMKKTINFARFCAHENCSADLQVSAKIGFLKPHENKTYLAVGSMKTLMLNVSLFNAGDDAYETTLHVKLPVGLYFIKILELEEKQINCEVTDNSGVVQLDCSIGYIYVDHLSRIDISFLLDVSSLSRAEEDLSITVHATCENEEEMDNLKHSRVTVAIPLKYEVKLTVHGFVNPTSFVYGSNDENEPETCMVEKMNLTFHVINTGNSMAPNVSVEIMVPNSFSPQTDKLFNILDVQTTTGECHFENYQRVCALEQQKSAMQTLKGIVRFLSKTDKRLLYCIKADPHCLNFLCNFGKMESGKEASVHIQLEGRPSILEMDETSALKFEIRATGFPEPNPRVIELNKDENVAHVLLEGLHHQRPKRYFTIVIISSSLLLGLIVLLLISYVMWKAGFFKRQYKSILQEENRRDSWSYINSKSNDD
Test [7] in a line: superoxide lowering in aged yeast cells, pilot screen, validation compound set (AID 2706;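 active = superoxide response below 65% of plate, a cut near 3 SD across the whole screen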;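 also: yeast exposed to compound for one week at 30 degrees C before staining; 100% = mean of all compound wells on the same plate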). The note with it: S. cerevisiae aging, superoxide DHE fluorescence; at 10 µM, stronger effect = lower value.
Test [8] concerns the target Beta-adrenergic receptor kinase 1 (Homo sapiens) (UniProt P25098). As to the kind of experiment: GRK2 binders displacing RNA aptamer, biochemical, validation, human GRK2, bead flow cytometry (AID 488806;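 active = aptamer binding inhibition above 30%, about 3 SD of noise from non-fluorescent compounds; inactive = inhibition at or below 30%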). Particulars: bead-bound GRK2, FAM-aptamer displacement, at 10 µM, stronger effect = higher value.
The target in test [9] is Beta-2 adrenergic receptor (Homo sapiens) (UniProt P07550). As to the kind of experiment: beta2AR agonists driving receptor internalization, pilot screen, cell-based, FAP fluorogen, flow cytometry, validation set (AID 504459;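 active = percent response above 42, roughly 3 SD of non-fluorescent test compounds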;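 also: agonist-driven loss of surface beta2AR via internalization measured by FAP dye flow cytometry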). The note with it: Am2.2-beta2AR cells, FAP surface receptor flow cytometry; at 10 µM; stronger effect = higher value.
Beta-2 adrenergic receptor (Homo sapiens), sequence (P07550 whole entry, looked up): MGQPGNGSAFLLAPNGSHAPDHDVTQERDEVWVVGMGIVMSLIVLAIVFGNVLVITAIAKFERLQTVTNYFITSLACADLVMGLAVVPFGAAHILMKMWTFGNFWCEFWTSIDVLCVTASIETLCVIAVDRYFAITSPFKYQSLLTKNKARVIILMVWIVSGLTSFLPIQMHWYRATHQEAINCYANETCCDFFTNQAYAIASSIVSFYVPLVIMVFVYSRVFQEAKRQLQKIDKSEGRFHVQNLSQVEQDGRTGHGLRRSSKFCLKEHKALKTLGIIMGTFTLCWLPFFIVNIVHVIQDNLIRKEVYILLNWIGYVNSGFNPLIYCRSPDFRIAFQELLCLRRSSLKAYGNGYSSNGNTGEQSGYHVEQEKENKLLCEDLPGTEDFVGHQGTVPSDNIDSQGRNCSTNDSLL
Test [10] addresses AP-2 complex subunit beta (Homo sapiens) (UniProt P63010). As to the kind of experiment: inhibitors of arrestin peptide binding to AP2, pilot screen, biochemical, validation set, GST-AP2 beads, flow cytometry (AID 504541;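 active = inhibition above 54%, about 3 SD of non-fluorescent compounds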;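 also: AP2 carries R879A mutation and is captured from E. coli lysate; bead-bound FITC arrestin peptide fluorescence measuring arrestin peptide binding to AP2; 0% = DMSO wells and 100% = excess unlabeled arrestin peptide control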). The note with it: FITC arrestin peptide, at 10 µM, stronger effect = higher value, AP2 beta2 appendage fragment, R879A mutant.
The nature of test [11]: yeast V-ATPase proton transport modulators, S. cerevisiae, pHLuorin, HTS validation (AID 504600; in the data active = response above about 15%;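 also: plate controls were DMSO for no effect and reference compound for full effect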). The note with it: S. cerevisiae pHLuorin cytosolic pH, at 10 µM, stronger effect = higher value.
The subject of test [12] is anti-desmoglein-3 scFv antibody binding to human DSG3. Put plainly: inhibitors of anti-DSG3 scFv binding to DSG3, pilot screen, biochemical, validation compound set, bead-based, flow cytometry (AID 588368;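 active = binding below the plate cutoff, the plate median minus 3 SD, with a reading above zero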;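 also: signal is the median channel fluorescence of bead-bound GFP antibody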). The note with it: Protein G beads, DSG3-Fc, scFv-GFP binding, at 10 µM, stronger effect = lower value.
A short description of test [13]: inhibitors of fungal efflux pumps CDR1, CDR2, MDR1, pilot screen, validation compound set, multiplex, phenotypic (AID 588506;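 active = efflux inhibition above 0.42, the validation set average plus 4 SD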;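 also: Nile Red retained in cells so higher fluorescence means more efflux inhibition; 0 = negative control wells and 1 = enniatin B 25 µM full block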). Particulars: S. cerevisiae pump-expressing triplex, Nile Red efflux flow cytometry; at 10 µM; stronger effect = higher value; the pumps come from Candida albicans.
Test [14] has as its target ATP-binding cassette sub-family B member 6 (Homo sapiens) (UniProt Q9NP58). Put plainly: ABCB6 transporter inhibitors, pilot screen, K562-ABCB6 cells, flow cytometry, validation set (AID 588550;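 active = inhibition above the screen-wide mean plus 3 SD, about 51%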;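 also: 0% = DMSO wells and 100% = benzethonium chloride 70 µM positive control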). Particulars: K562-ABCB6 porphyrin accumulation, 1 h, at 10 µM, stronger effect = higher value.
Test [15] can be described thus: promoters of myeloid differentiation in arrested cells, primary screen, cell-based, GFP/MAC1 double positive, flow cytometry, validation set (AID 588685).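 Also: compound exposure lasts four days before antibody staining and flow analysis; 0% = DMSO wells and 100% = 5 µM fulvestrant positive control.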 The note with it: ER-HoxA9 marrow cells, stronger effect = higher value, normalized: vehicle 0, fulvestrant 100.
Test [16] can be described thus: modulators of AGP1-GFP expression in yeast TOR pathway, primary screen, cell-based, multiplex flow cytometry, S. cerevisiae (AID 1887;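 active = GFP signal above the screen-wide mean plus 3 SD, that is over about 124.5% of the solvent control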;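 also: AGP1-GFP fusion strain of S. cerevisiae within a five-strain barcoded multiplex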). The note with it: 3 h, at 10 µM, stronger effect = higher value.

Beta-adrenergic receptor kinase 1 (Homo sapiens), sequence (P25098 whole entry, looked up): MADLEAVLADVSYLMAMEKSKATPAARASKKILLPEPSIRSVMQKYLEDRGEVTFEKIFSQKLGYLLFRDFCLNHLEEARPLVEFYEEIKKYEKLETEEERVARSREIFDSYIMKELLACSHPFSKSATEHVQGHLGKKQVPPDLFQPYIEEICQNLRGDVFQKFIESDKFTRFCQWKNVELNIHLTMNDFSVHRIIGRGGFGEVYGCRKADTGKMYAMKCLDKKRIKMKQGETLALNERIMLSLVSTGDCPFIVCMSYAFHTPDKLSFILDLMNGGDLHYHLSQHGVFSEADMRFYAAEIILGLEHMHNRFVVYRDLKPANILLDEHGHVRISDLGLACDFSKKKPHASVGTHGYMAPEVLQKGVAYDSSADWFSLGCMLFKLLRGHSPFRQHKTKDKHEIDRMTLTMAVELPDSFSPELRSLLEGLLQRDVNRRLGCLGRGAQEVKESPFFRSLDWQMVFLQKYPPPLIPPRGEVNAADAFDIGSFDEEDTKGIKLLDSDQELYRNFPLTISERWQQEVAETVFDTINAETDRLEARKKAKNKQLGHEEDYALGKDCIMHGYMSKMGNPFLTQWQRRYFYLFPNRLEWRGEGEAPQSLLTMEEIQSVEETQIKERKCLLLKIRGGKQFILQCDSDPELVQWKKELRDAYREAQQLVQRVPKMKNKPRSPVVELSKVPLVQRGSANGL
ATP-binding cassette sub-family B member 6 (Homo sapiens), sequence (Q9NP58 whole entry, looked up): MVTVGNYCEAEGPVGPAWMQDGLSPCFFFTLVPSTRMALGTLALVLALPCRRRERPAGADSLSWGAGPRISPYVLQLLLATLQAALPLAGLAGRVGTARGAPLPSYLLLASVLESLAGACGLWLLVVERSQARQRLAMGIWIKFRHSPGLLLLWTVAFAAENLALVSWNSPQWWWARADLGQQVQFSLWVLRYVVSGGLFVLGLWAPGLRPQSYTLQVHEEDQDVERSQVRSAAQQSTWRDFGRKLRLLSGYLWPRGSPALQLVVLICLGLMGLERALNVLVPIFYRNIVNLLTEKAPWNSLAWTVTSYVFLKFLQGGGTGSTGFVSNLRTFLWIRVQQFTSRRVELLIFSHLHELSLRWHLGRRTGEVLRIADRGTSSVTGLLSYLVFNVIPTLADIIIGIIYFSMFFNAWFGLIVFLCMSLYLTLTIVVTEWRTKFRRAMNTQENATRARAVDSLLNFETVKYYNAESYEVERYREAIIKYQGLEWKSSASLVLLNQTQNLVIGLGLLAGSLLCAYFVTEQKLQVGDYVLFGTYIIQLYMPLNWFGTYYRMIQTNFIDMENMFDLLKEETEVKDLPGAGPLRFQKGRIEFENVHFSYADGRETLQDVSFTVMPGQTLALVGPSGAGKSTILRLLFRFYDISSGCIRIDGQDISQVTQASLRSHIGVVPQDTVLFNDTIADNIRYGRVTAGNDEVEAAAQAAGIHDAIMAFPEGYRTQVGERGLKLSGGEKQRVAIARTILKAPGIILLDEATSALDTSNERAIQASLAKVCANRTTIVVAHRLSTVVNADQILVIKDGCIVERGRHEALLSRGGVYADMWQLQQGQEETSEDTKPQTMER
AP-2 complex subunit beta (Homo sapiens), sequence (P63010 whole entry, looked up, the tested form may be a part, one chain of several): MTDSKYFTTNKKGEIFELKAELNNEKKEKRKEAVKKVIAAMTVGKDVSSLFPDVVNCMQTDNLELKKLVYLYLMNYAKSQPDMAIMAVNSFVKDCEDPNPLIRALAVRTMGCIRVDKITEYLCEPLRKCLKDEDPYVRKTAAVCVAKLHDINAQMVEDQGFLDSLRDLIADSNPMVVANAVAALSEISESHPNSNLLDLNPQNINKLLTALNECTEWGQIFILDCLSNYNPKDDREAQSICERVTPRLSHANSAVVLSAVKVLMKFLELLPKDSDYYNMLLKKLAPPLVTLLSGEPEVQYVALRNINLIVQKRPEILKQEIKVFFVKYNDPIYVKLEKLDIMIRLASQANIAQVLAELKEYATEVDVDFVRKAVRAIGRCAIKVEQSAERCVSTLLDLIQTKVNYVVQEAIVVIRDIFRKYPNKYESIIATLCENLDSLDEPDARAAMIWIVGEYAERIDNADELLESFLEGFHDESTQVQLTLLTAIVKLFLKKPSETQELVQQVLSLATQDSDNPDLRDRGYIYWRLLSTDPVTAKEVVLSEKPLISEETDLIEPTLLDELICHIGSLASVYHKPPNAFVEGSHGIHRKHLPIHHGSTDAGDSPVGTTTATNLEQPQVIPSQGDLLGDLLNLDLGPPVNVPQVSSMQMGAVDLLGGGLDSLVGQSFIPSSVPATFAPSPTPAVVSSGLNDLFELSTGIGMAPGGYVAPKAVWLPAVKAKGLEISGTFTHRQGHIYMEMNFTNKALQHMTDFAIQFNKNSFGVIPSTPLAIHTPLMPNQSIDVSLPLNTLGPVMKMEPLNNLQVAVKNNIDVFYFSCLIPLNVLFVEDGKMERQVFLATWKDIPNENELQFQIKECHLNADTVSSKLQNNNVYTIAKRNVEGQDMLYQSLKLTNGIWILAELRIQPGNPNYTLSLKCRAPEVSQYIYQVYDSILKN

Regarding `CCN1CCN(C(=O)N[C@@H](C(=O)N[C@@H]2C(=O)N3[C@@H]2SC(C)(C)[C@@H]3C(=O)O)c2ccccc2)C(=O)C1=O`, in [1], the percent of DMSO control GFP is 94.4% (inactive). Besides, the figures for the GFP response vs DMSO in test [2] and in [4] were 122% (inactive) and 74.3% (inactive), respectively. Further, the percent response of DMSO control in [3] is 103% (inactive). In test [5], this compound gave a double positive events of 69.1%. In test [5], the vesicle binding response is 138% (inactive). Moreover, the inhibition in test [6] was -5.18% (inactive); in [10], 3.29% (inactive); in test [14] it was 7% (inactive). In addition, the superoxide response (% of plate) in test [7] was 109% (inactive). In addition, in [8], the aptamer binding inhibition was 2% (inactive). The response is -5.92% (inactive) in test [9] and 1.38% (inactive) in [11]. The binding (% of control) in test [12] was 103% (inactive). Also, in [13], the efflux inhibition (fraction of control) is 0.16 (inactive). In addition, the differentiation response in test [15] was 3.28% (inactive).
For the compound `Cc1ccccc1NC(=O)C1c2ccccc2Oc2ccccc21`, the percent of DMSO control GFP in [1] was 96.1% (inactive). The GFP response vs DMSO is 120% (inactive) in test [2] and 77.6% (inactive) in [4]. For the same compound, the percent response of DMSO control in test [3] was 110% (inactive). For the same compound, the double positive events in [5] amounted to 65.5%. Also, in test [5], the vesicle binding response was 217% (inactive). In addition, the inhibition was 4.52% (inactive) in [6], -0.97% (inactive) in test [10] and 12% (inactive) in test [14]. Moreover, the superoxide response (% of plate) in test [7] is 86.5% (inactive). In test [8], the aptamer binding inhibition is 2% (inactive). For the same compound, the figures for the response in [9] and in [11] were -5.21% (inactive) and -0.9% (inactive), respectively. Further, in test [12], the binding (% of control) was 105% (inactive). Also, the efflux inhibition (fraction of control) in test [13] is 0.16 (inactive). Moreover, the differentiation response in test [15] was -4.09% (inactive).
Take `CN(C)CCCN1c2ccccc2CCc2ccc(Cl)cc21`: the percent of DMSO control GFP in [1] was 100% (inactive). In addition, the GFP response vs DMSO is 99.7% (inactive) in test [2] and 98% (inactive) in [4]. Further, in test [3], the percent response of DMSO control is 101% (inactive). In test [16], the GFP response, % of DMSO was 97.1% (inactive). Further, in test [5], the double positive events came to 65%. Besides, the inhibition in [6] is 12.3% (inactive); in test [10] it was -2% (inactive); in test [14], 18% (inactive). Besides, the superoxide response (% of plate) in [7] is 97.5% (inactive). In addition, the aptamer binding inhibition in [8] was -3% (inactive). Besides, the response was 38.7% (inactive) in [9] and -7.85% (inactive) in test [11]. For the same compound, the binding (% of control) in [12] is 112% (inactive). The efflux inhibition (fraction of control) in test [13] was 0.51 (active). Moreover, the differentiation response in test [15] is -10.4% (inactive).
As for `Nc1c2c(nc3ccccc13)CCCC2`, the percent of DMSO control GFP in test [1] is 89.5% (inactive). Further, the results for the GFP response vs DMSO in test [2] and in test [4] were 112% (inactive) and 69.9% (inactive), respectively. The percent response of DMSO control in test [3] was 99.2% (inactive). The same compound had a double positive events in test [5] of 68.9%. In test [5], the vesicle binding response is 258% (inactive). Further, the inhibition in [6] is 1.61% (inactive); in test [10], 3.69% (inactive); in test [14] it was 11% (inactive). In addition, in test [7], the superoxide response (% of plate) is 105% (inactive). Further, the aptamer binding inhibition in test [8] was 2% (inactive). Besides, the response in test [9] was -14.3% (inactive); in test [11], 7.21% (inactive). Besides, the binding (% of control) in test [12] is 104% (inactive). Also, the efflux inhibition (fraction of control) in test [13] was 0.05 (inactive). Further, the differentiation response in test [15] is -5.73% (inactive).
With `COc1ccc(-c2coc3cc(O)cc(O)c3c2=O)cc1`, in test [1], the percent of DMSO control GFP was 88.2% (inactive). For the same compound, the GFP response vs DMSO in test [2] was 99.9% (inactive); in test [4] it was 72.6% (inactive). Also, the percent response of DMSO control in [3] was 116% (inactive). The double positive events in test [5] came to 58.4%. Besides, in [5], the vesicle binding response was 199% (inactive). Moreover, the results for the inhibition in test [6], in test [10] and in [14] were 5.49% (inactive), 1.72% (inactive) and 7% (inactive), respectively. For the same compound, the superoxide response (% of plate) in [7] is 106% (inactive). Further, the aptamer binding inhibition in test [8] is 0% (inactive). The response in [9] was -6.34% (inactive); in test [11] it was 1.71% (inactive). Moreover, the binding (% of control) in [12] is 101% (inactive). Further, the efflux inhibition (fraction of control) in test [13] was -0.28 (inactive). Besides, the differentiation response in [15] was -9.83% (inactive).
